# Records with an inconclusive call do not appear. Entries that show only a call come without a potency. Values without a mark were called inactive. Active and inactive are the calls of the source. Calls come from the whole dose curve.
# Molecular target: 5-hydroxytryptamine receptor 2A (Homo sapiens) (UniProt P28223)
# Test: 5-hydroxytryptamine receptor 2A (HTR2A) small molecule antagonists, cell-based qHTS assay (AID 1963586); note: nearly all actives have a fitted effect of over 45% in size
# Summary of the method: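 CHO cells stably expressing human HTR2A were plated for 18 h at 37 C, then loaded with calcium dye for 1 h. Compounds were preincubated 5 min at room temperature before DOI (4 nM solution) was added. Kinetic fluorescence was read for 3 min.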
# Sequence of 5-hydroxytryptamine receptor 2A (Homo sapiens) (P28223 whole entry, looked up): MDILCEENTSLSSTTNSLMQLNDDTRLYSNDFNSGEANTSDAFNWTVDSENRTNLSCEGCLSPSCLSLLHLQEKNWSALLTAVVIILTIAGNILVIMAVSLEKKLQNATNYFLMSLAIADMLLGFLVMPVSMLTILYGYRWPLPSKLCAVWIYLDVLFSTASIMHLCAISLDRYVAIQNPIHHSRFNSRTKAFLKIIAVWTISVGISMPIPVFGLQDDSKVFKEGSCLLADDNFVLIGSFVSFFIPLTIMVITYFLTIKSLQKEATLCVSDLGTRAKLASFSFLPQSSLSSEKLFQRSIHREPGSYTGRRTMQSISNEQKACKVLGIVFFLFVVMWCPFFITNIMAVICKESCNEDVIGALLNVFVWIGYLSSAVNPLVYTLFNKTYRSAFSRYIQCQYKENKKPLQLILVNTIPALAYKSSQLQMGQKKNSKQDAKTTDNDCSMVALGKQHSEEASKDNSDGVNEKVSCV
SMILES,Potency,"activity, negative = inhibition"
Cc1cc(=O)oc2cc(O)cc(O)c12,inactive,–
COc1cccc(-c2ccc(/C=C\CN3CCCCCC3)cc2Cl)c1,inactive,–
CO[C@@H]1COCC[C@@H]1N[C@@H]1CC[C@@](C(=O)N2CCc3ncc(C(F)(F)F)cc3C2)(C(C)C)C1,inactive,–
C/C=C(\C)C=O,inactive,–
CCN1CN(CC)CN(CC)C1,inactive,–
CCc1nccnc1CC,–,-8.77% [at 12.7 µM]
CC(c1cc(C(C)(C)C)cc(C(C)(C)C)c1O)c1cc(C(C)(C)C)cc(C(C)(C)C)c1O,inactive,–
O=C(O)c1cc(O)c2ccccc2c1O,inactive,–
OCCSc1ccccc1,inactive,–
On1nnc2ccccc21,inactive,–

# Source: PubChem BioAssay (Tox21)
